Measured values as given in PubChem BioAssay (Tox21).
Results filed as inconclusive are left out. Calls of active or inactive are those of the source. Unless noted, calls come from the whole dose curve; as a rule, active = well fitted curve in the direction sought with a large enough effect in the repeat runs; inconclusive = weak or mixed curves; inactive = no such curve, though single readings can be large; an effect the other way counts as inactive or inconclusive.

Key:
[1] = qHTS assay to identify small molecule antagonists of the glucocorticoid receptor (GR) signaling pathway - cell viability counter screen (AID 720693); note: nearly all actives have a fitted effect of over 55% in size
[2] = qHTS assay for identifying genotoxic compounds that show differential cytotoxicity against isogenic chicken DT40 cell lines with known DNA damage response pathways - wild type cell line (AID 743012); note: nearly all actives have a fitted effect of over 60% in size
Procedure, shortened: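 Luminescent ATP viability signal (CellTiter-Glo, 30 min RT) recorded after wild type DT40 cells were incubated with compounds for 40 h at 37 C/5% CO2.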

[3] = qHTS assay for identifying genotoxic compounds that show differential cytotoxicity against isogenic chicken DT40 cell lines with known DNA damage response pathways - Rad54/Ku70 mutant cell line (AID 743015); note: nearly all actives have a fitted effect of over 60% in size
[4] = qHTS assay to identify small molecule antagonists of the androgen receptor (AR) signaling pathway - cell viability counter screen (AID 743033; note: nearly all actives have a fitted effect of over 45% in size)
[5] = qHTS assay to identify small molecule antagonists of the androgen receptor (AR) signaling pathway using the MDA cell line - cell viability counter screen (AID 743041; note: nearly all actives have a fitted effect of over 45% in size)
Procedure, shortened: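 In this qHTS counter assay, fluorescence intensity after CellTiter-Fluor addition indicated viability of MDA-kb2 AR-luc cells given compounds and R1881 for 16 h at 37C.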

[6] = qHTS assay to identify small molecule antagonists of the thyroid receptor (TR) signaling pathway - cell viability counter screen (AID 743064); note: nearly all actives have a fitted effect of over 50% in size
Procedure, shortened: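 Same-well viability check: GH3.TRE-Luc cells stimulated with 1 nM T3 alongside test compound for 23.5 h, followed by CellTiter-Fluor fluorescence.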

[7] = qHTS assay to identify small molecule antagonists of the thyroid receptor (TR) signaling pathway (AID 743065); note: series mostly up to about 70 µM; nearly all actives have a fitted effect of over 55% in size
Procedure, shortened: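 GH3.TRE-Luc rat pituitary cells carrying two TR response elements driving luciferase were plated for 4 h, given compound plus 1 nM T3 (final), and incubated 23.5 h at 37 C. ONE-Glo luminescence measured reporter inhibition; CellTiter-Fluor fluorescence tracked cytotoxicity.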

[8] = test system: thyroid hormone receptor (rat, GH3 cells); test: qHTS assay to identify small molecule agonists of the thyroid receptor (TR) signaling pathway (AID 743066; calls by dose curve)
[9] = qHTS assay to identify small molecule antagonists of the estrogen receptor alpha (ER-alpha) signaling pathway - cell viability counter screen (AID 743074; calls by dose curve;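 note: HEK293 cells carrying ER-alpha-UAS-bla reporter stimulated with 17beta-estradiol; nearly all actives have a fitted effect of over 45% in size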)
[10] = target: Estrogen receptor (Homo sapiens) (UniProt P03372); test: qHTS assay to identify small molecule agonists of the estrogen receptor alpha (ER-alpha) signaling pathway (AID 743075; calls by dose curve;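 note: HEK293 GripTite cells with ER-alpha and UAS-driven beta-lactamase reporter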)
Chain of Estrogen receptor (Homo sapiens) (P03372 whole entry, looked up): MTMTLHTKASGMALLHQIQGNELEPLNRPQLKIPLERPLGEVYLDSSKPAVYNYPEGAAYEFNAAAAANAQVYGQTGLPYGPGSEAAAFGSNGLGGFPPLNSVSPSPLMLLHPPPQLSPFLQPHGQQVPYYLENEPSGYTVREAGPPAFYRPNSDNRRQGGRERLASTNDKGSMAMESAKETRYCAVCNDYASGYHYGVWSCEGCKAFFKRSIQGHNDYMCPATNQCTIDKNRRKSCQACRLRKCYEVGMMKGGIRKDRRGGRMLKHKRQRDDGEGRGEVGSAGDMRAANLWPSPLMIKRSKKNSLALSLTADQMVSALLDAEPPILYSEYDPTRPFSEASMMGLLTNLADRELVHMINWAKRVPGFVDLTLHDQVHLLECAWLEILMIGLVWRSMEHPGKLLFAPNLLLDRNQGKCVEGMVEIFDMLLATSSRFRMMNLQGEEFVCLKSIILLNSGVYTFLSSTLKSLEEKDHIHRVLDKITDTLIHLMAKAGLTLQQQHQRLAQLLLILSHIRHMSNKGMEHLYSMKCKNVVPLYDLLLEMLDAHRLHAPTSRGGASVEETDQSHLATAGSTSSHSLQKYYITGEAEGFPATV

[11] = target: Estrogen receptor (Homo sapiens) (UniProt P03372); test: qHTS assay to identify small molecule agonists of the estrogen receptor alpha (ER-alpha) signaling pathway using the BG1 cell line (AID 743079); note: nearly all actives have a fitted effect of over 20% in size
[12] = qHTS assay to identify small molecule antagonists of the estrogen receptor alpha (ER-alpha) signaling pathway using the BG1 cell line (AID 743080; calls by dose curve;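 note: BG1 cells stimulated with 17beta-estradiol alongside compound; series mostly up to about 70 µM; nearly all actives have a fitted effect of over 25% in size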)
Procedure, shortened: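 Seeding, 24 h rest, compound transfer from DMSO, 17beta-estradiol addition, 21.5 h incubation, CellTiter-Fluor (30 min, 37 C), then ONE-Glo (30 min, room temperature): this sequence was run on BG1-Luc-4E2 reporter cells.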

[13] = qHTS assay to identify small molecule antagonists of the estrogen receptor alpha (ER-alpha) signaling pathway using the BG1 cell line - cell viability counter screen (AID 743081);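 note: compound given together with 17beta-estradiol as the ER stimulus; series mostly up to about 70 µM; nearly all actives have a fitted effect of over 45% in size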
Aromatase (Homo sapiens) = Aromatase (Homo sapiens) (UniProt P11511); test: qHTS assay to identify aromatase inhibitors (AID 743083); note: series mostly up to about 70 µM; nearly all actives have a fitted effect of over 55% in size
Chain of Aromatase (Homo sapiens) (P11511 whole entry, looked up): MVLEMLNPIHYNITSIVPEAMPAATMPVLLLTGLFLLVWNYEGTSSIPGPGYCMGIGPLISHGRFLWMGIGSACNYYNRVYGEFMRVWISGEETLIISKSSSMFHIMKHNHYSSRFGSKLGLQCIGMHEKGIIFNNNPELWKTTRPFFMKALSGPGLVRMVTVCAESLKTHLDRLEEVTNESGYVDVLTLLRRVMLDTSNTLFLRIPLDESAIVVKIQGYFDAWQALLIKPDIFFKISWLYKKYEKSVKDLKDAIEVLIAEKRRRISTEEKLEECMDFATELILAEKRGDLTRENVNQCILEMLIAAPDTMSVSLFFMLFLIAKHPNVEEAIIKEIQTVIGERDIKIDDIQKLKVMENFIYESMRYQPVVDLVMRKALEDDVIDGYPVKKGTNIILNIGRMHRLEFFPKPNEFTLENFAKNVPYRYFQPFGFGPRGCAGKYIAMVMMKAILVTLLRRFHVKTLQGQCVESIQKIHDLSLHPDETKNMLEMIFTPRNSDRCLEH

[14] = qHTS assay to identify aromatase inhibitors - cell viability counter screen (AID 743084);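 note: cells stimulated with testosterone during compound exposure; nearly all actives have a fitted effect of over 55% in size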
[15] = qHTS assay for identifying genotoxic compounds that show differential cytotoxicity against isogenic chicken DT40 cell lines with known DNA damage response pathways - Rev3 mutant cell line (AID 743014); note: nearly all actives have a fitted effect of over 55% in size
[16] = target: Estrogen receptor (Homo sapiens) (UniProt P03372); test: qHTS assay to identify small molecule antagonists of the estrogen receptor alpha (ER-alpha) signaling pathway (AID 743069; active = well fitted curve in the direction sought with a large enough effect in the signal ratio in the repeat runs, not every such curve was filed as active; the % refers to the signal ratio)
Procedure, shortened: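 A 17beta-estradiol challenge was applied right after compound transfer to ER-alpha-UAS-bla HEK293 cells previously kept in charcoal-stripped serum. Plates stood 18 hr at 37C and 5% CO2; fluorescence was read following 2 hr FRET substrate loading at room temperature.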

[17] = target: Androgen receptor (Homo sapiens) (UniProt P10275); test: qHTS assay to identify small molecule agonists of the androgen receptor (AR) signaling pathway (AID 743036; active = well fitted activation curve with a large enough effect in the signal ratio in the repeat runs, with a control signal flat, not every such curve was filed as active; the % refers to the signal ratio)
Chain of Androgen receptor (Homo sapiens) (P10275 whole entry, looked up): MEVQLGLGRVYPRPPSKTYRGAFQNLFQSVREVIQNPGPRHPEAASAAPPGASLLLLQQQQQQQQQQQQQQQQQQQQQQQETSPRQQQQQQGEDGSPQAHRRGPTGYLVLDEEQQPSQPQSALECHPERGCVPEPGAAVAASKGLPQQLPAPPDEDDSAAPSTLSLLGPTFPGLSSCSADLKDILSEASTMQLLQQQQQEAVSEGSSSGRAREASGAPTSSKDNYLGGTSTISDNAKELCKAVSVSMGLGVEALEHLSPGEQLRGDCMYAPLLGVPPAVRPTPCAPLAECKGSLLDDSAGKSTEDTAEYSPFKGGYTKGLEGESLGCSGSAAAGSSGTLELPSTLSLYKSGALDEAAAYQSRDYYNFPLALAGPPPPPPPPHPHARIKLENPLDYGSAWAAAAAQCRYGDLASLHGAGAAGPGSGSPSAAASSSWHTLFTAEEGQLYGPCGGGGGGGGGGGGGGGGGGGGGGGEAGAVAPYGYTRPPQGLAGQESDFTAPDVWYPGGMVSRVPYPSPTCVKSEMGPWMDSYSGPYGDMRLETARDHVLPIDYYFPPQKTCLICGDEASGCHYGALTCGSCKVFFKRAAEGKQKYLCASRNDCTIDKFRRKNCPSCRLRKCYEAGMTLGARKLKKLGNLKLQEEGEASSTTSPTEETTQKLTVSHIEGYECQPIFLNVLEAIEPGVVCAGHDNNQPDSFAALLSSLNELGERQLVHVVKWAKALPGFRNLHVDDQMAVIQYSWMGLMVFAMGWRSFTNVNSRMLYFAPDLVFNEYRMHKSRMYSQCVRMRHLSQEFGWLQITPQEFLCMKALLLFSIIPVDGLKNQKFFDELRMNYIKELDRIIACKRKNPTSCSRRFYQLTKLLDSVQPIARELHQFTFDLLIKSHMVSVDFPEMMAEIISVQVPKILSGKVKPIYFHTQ
Procedure, shortened: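 Agonist activity was scored by beta-lactamase reporter fluorescence in stably transfected HEK293 cells exposed to compounds for 16 h at 37C and 5% CO2. Substrate loading took 2 h at room temperature.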

[18] = target: Androgen receptor (Homo sapiens) (UniProt P10275); test: qHTS assay to identify small molecule agonists of the androgen receptor (AR) signaling pathway using the MDA cell line (AID 743040; note: nearly all actives have a fitted effect of over 20% in size)
Procedure, shortened: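 Cell-based luciferase reporter: MDA-kb2, MMTV promoter (AR + GR response elements). 16 h compound exposure at 37C; ONE-Glo, 30 min RT, luminescence.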

[19] = target: Androgen receptor (Homo sapiens) (UniProt P10275); test: qHTS assay to identify small molecule antagonists of the androgen receptor (AR) signaling pathway using the MDA cell line (AID 743042; note: nearly all actives have a fitted effect of over 55% in size)
Procedure, shortened: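 MDA-kb2 cells (human breast carcinoma, stably carrying an MMTV-luciferase reporter responsive to AR and GR) were plated at 3,000 cells/well and preincubated 5 hr at 37C, then given compound plus R1881 agonist for 16 h. ONE-Glo luminescence was read.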

Measured: Potency

CCC(C)C(=O)OCCc1ccccc1 (stereo not drawn)
not listed: [15] | [16] | [17] | [18] | [19]
inactive: all other assays above

Cc1ccc(N)cc1S(=O)(=O)O
not listed: [3] | [16] | [17] | [18] | [19]
inactive: all other assays above

CCCc1ccc(O)cc1
not listed: [4] | [11] | [16] | [17] | [18] | [19]
inactive: all other assays above

CC(C)=CCC/C(C)=C/COC=O
inactive: [1] | [2] | [3] | [5] | [6] | [7] | [8] | [9] | [13] | Aromatase (Homo sapiens) | [14]

CCOc1cccc(N)c1
not listed: [4] | [7] | [17] | [18] | [19]
inactive: all other assays above

CO[Si](CCCn1c(=O)n(CCC[Si](OC)(OC)OC)c(=O)n(CCC[Si](OC)(OC)OC)c1=O)(OC)OC
not listed: [3] | [10] | [11] | [12] | [16] | [17] | [18] | [19]
inactive: all other assays above

CC(=O)OCC(=O)Nc1cc(C#N)cc(NC(=O)COC(C)=O)c1Cl
not listed: [1] | [13] | [17] | [18] | [19]
inactive: all other assays above

O=C(NCN1CCOCC1)c1cnccn1
not listed: [1] | [16]
inactive: all other assays above

COC(=O)c1cc(Cl)cc(Cl)c1
not listed: [1] | [17]
inactive: all other assays above
